Screening data as filed in PubChem.
p53 reactivation = restores transcriptional activity of mutant p53; H1299 p53-A138V BP100-luciferase reporter, luminescence, 24 h; Potency, µM (series often up to 92.2 µM), inactives show at the highest dose activity change, positive = activation, hits mostly activators; 0.063% of 320,000 active; also: potency is read from the fitted curve at half-maximal effect; % of control where 0% means no effect; nearly all actives have a fitted effect of over 45% in size
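p53-null H1299 cells stably carrying temperature-sensitive p53-A138V and a BP100-luciferase reporter were pinned with compounds (4-point, 1:5 series) and held 24 hrs at 37 deg C. Luminescence was read 10 min after detection reagent.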
ELG1 repair inh = inhibitors of ELG1-dependent DNA repair in HEK293T cells. HEK293T ELG1-luciferase reporter, luminescence, 16 h; DNA damage induced by 5-fluorouridine. Potency, µM (top dose mostly 46.1 µM), for the others: at the highest dose activity change, negative = inhibition, actives largely listed as inhibitors. 2.3% of 330,000 active; also: potency is read from the fitted curve at half-maximal effect; % is scaled to controls: 0 for no effect and ±100 for the full control effect; nearly all actives have a fitted effect of over 55% in size
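DMSO vehicle served as the neutral condition. Each well held 2,000 cells given 5-fluorouridine plus compound; after 16 hr at 37 °C/5% CO2, ONE-Glo was added and luciferase measured 30 min later.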
RORg inh = blocks mouse ROR gamma transcriptional activity; Drosophila S2 Gal4-RORgamma UAS-luciferase reporter, 20 h; Potency, µM (titrated, usually from 53.6 µM), without a hit: at the top dose activity change, negative = inhibition, actives largely listed as inhibitors; 5.4% of 310,000 active; also: potency is read from the fitted curve at half-maximal effect; % is scaled to controls: 0 for no effect and ±100 for the full control effect; nearly all actives have a fitted effect of over 60% in size
Target sequence (P51450 whole entry, looked up, the tested form may be a part): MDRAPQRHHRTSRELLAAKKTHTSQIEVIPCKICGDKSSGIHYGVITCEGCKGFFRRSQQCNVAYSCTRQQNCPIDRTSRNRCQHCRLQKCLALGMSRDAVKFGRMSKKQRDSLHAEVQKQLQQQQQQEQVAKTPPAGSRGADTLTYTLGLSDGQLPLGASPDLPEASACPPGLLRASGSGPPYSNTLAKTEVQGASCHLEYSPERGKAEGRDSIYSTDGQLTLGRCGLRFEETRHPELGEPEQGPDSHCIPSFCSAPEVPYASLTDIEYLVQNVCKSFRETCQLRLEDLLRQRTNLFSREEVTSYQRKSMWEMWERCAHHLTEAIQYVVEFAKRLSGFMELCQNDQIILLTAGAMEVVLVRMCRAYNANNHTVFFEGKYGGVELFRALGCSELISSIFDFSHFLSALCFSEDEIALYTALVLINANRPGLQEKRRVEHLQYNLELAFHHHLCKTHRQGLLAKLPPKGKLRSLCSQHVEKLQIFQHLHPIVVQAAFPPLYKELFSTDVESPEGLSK
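Stable Schneider cell line, Gal4 DNA-binding domain fused to ROR gamma, UAS-luciferase. Cmpd 1 hr RT → CuSO4 700 uM final → 20 hr RT → luciferase reagent 10 min → luminescence.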
Giardia killer = Giardia lamblia killing; Giardia lamblia trophozoite viability; activity change, % at 7.66 µM, hits read low; 0.15% of 340,000 active; AID 540267; in the data active = activity change below about -80%; inconclusive = between about -30% and that limit;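 also: parasites exposed to compound for two days anaerobically before the ATP read; % is scaled to controls: 0 for no effect and ±100 for the full control effect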
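Each well holds 100 Giardia trophozoites and compound. After two days (48 hrs) at 37 deg C in anaerobic conditions, ATP is quantified by luminescence.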
BRCA1 expr act = increases BRCA1 expression. AID 624202. Potency, µM (highest dose often 46.1 µM), without a hit: at the highest dose activation, hits mostly activators. MCF7-BRCA1-FFLuc reporter, luminescence, 48 h; response scale: scaled: vehicle 0%, 10 µM genistein 100%. 1.1% of 380,000 active; also: potency is read from the fitted curve at half-maximal effect; nearly all actives have a fitted effect of over 80% in size
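MCF7 cells carrying a BRCA1-firefly luciferase reporter (2000 cells/well, phenol-red free MEM) were attached for 2 h at 37 °C, then given compounds for 48 h. Luminescence was read 15 min after luciferase reagent; activity normalized to genistein (10 microM) and DMSO.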
VP16 counter = counter-screen for ROR gamma inhibitors: Gal4-VP16 reporter; Drosophila S2 Gal4-VP16 UAS-luciferase, luminescence, 20 h; 3.5% of 310,000 active; Potency, µM (series often up to 53.6 µM), without a hit: at the highest dose activity, negative = inhibition, usual class: inhibitors;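 also: Gal4-VP16 expression switched on by copper sulfate through the metallothionein promoter; potency is read from the fitted curve at half-maximal effect; % is scaled to controls: 0 for no effect and ±100 for the full control effect; nearly all actives have a fitted effect of over 50% in size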
Starred values were filed as active, the others as inactive; ? = inconclusive; . = no result given; [ ] = another dose, or the depositor's remark. Rows were chosen to be rich in hits. Some 7.6% of all compounds tested hit in one or more screens of this group. Unless noted, calls follow the shape of the dose curve; as a rule, active = well fitted curve in the direction sought with a large enough effect; inconclusive = small, poorly fitted or top-dose-only effect, or another doubt; inactive = no such curve, though single readings can be large; an effect the other way counts as inactive or inconclusive.

SMILES | p53 reactivation | ELG1 repair inh | RORg inh | Giardia killer | BRCA1 expr act | VP16 counter
COc1ccc(-n2nc(C(=O)NCC(=O)N3CCC4(CC3)OCCO4)c3ccccc3c2=O)cc1Cl | ? | ? | -43% | 6 | 10µM* | ?
CCc1nn(CC(=O)N2CCN(Cc3ccc4c(c3)OCO4)CC2)c(=O)c2cc3occc3n12 | -12% | 21µM* | -18% | -2 | -25% | -4%
CCCCCC1CC(CC(=O)NC(=S)Nc2ccc([N+](=O)[O-])cc2)C(=O)O1 (stereo unspecified) | 2% | ? | 71µM* | 4 | -24% | ?
CN1C2CC(=O)CC1C(O)C2 (stereo unspecified) | . | . | -5% | . | . | -5%
CC(=O)Nc1c2sscc-2n(C)c1=O | . | . | 0.4µM* | . | . | 0.25µM*
C=C(Cl)CSC(=S)N(CC)CC | 5% | 4% | 17% | 10 | 2% | 6%
C/C1=C\[C@@H](C)C/C=C/[C@H]2[C@@H]3O[C@]3(C)[C@@H](C)[C@H]3[C@H](Cc4c[nH]c5ccccc45)NC(=O)[C@]32C(=O)/C=C/C(=O)[C@@H]1O | -13% | ? | 5.6µM* | -20 | -58% | 11µM*
COC(=O)/C=C\C(=O)N[C@@H]1CC[C@@]2(O)[C@H]3Cc4ccc(O)c5c4[C@@]2(CCN3CC2CC2)[C@@H]1O5 | . | . | -21% | . | . | 3%
CC1=C/C(=N\NC(=S)NCCc2ccccc2)CC(C)(C)C1 | ? | ? | 0.5µM* | -11 | 11µM* | ?
Cc1ccc(C(c2nnnn2Cc2ccccc2)N2CC=C(c3ccc(F)cc3)CC2)cc1 (stereo unspecified) | -7% | -2% | 2% | -90* | -35% | -16%
CSc1ncc(Cl)c(C(=O)O)n1 | -4% | 0% | -4% | -22 | 4% | -6%
C[C@@H]1O[C@@H](O[C@H]2CC[C@@H](O[C@H]3[C@H](O)C[C@H](c4ccc5c(c4O)C(=O)C4=C(C5=O)[C@@]5(O)C(=O)C[C@](C)(O[C@H]6CC[C@H](O[C@H]7C=CC(=O)[C@H](C)O7)[C@H](C)O6)C[C@@]5(O)C=C4)O[C@@H]3C)O[C@H]2C)C=CC1=O | . | . | 0.5µM* | . | . | -10%
CCCNC(=O)c1c(N)n(CC2CCCO2)c2nc3ccccc3nc12 (stereo unspecified) | -37% | ? | ? | 14 | 0% | 6.3µM*
O=C1NC(=S)NC(=O)C1=Cc1cccn1-c1ccc(O)cc1 | -7% | ? | 2.8µM* | -3 | -50% | 8.9µM*
CCC(=NCc1ccc2c(c1)OCO2)c1c(O)n(C)c(=O)n(C)c1=O | -6% | 15µM* | 39% | 8 | -68% | ?
COc1cccc(C(=O)C2CCCN(Cc3ccc(F)cc3)C2)c1 (stereo unspecified) | . | 0% | -35% | -11 | -39% | 2%
C[C@]12O[C@H](C[C@]1(O)CO)n1c3ccccc3c3c4c(c5c6ccccc6n2c5c31)CNC4=O | . | . | ? | . | . | 5.6µM*
COc1ccc(CC(=O)N2CCN(C)CC2)cc1 | 20% | 17% | -3% | 4 | 52% | -6%
CCC(=NCc1cc(OC)cc(OC)c1)c1c(O)n(C)c(=O)n(C)c1=O | 3% | 21µM* | -14% | -18 | -79% | ?
CCN(CC)C(=O)c1c(C)[nH]c(=S)c(C#N)c1-c1ccco1 | -4% | -19% | ? | -9 | 0% | -24%[10 µM]
CCOc1ccc2nc(NC(=O)c3cccn(Cc4ccccc4Cl)c3=O)sc2c1 | . | . | . | . | 9% | .
O=C1c2ccccc2C(=O)c2ccccc21 | . | . | -8%[10 µM] | . | . | 2%
COc1ccc2c3c([nH]c2c1)C(C)=NCC3 | 2% | 9.2µM* | ? | 9 | 0% | 3%
S=P(N1CCCCCC1)(N1CC1)N1CC1 | . | . | . | -10 | -16% | .
C[C@H]1COC(=O)[C@@H](Cc2ccc(F)cc2)CC/C=C/C[C@H](CC(=O)N(CCO)Cc2ccccc2)C(=O)N1 | -1% | -13% | . | 4 | 6% | .
SMILES | p53 reactivation | ELG1 repair inh | RORg inh | Giardia killer | BRCA1 expr act | VP16 counter
C#CCN1C(=O)S/C(=C\c2ccc(N3CCOCC3)cc2C)C1=O | 15% | ? | 11% | -25 | 74% | 25%
FCCN(CCF)c1cccc(Cl)c1 | 1% | -1% | 11% | 6 | -4% | 0%
CC(C)c1ccc(N2C(=O)NC(=O)/C(=C\C=C\c3ccco3)C2=O)cc1 | 0% | ? | ? | 1 | -83% | 4.5µM*
Cc1ccc(NP(=O)(Oc2ccccc2F)Oc2ccccc2F)cc1C | -8% | ? | ? | -1 | -51% | -9%
CCOC(=O)C1CCCN(c2ccc([N+](=O)[O-])c3nonc23)C1 (stereo unspecified) | -3% | ? | -34% | -95* | -22% | -4%
NCCc1c[nH]c2ccc(OCc3ccccc3)cc12 | -1% | 13% | -2% | 24 | 11% | -10%
CC1(C)C(C(Cl)Cl)C2(Cl)C(Cl)C(Cl)C1(Cl)C2(Cl)Cl (stereo unspecified) | . | . | -16% | . | . | -4%
Cc1cc(Cl)ccc1OCC(=O)O | -2% | 11% | 9% | -3 | 5% | -5%
COc1cc(/C=C/[N+](=O)[O-])ccc1O | -23% | 23µM* | 4.5µM* | 3 | -23% | 3.2µM*
CCOP(=O)(OCC)C(Nc1cccc([N+](=O)[O-])c1)c1ccc(OC)cc1 (stereo unspecified) | -2% | ? | 11% | -6 | 0% | -6%
CC(C)CN1CCCC2(CCN(C(=O)Oc3ccccc3)CC2)C1 | . | . | 25% | . | . | -10%
CN=C1CN=C(c2ccc[nH]2)c2cc(Cl)ccc2N1 | . | . | . | . | 0% | .
O=CC=O | . | . | 4% | . | . | -5%
Cc1cc(C(=O)Nc2ccc(CC(=O)O)cc2)c(C)o1 | -14% | 22% | 11µM* | -26 | -58% | ?
CC(=O)Nc1ccc([As](=O)(O)c2ccc([N+](=O)[O-])cc2)cc1 | 6% | 6% | 26% | -16 | 0% | 3%
Cc1oc2ccc(OC(=O)N3CCOCC3)cc2c1C(=O)OC(C)C | -5% | ? | 23% | -20 | -33% | -10%
